# Screening results deposited in PubChem by several laboratories.
# E coli Lon inh = E. coli protease La inhibition; P0A9M0; purified E. coli Lon protease, fluorescence polarization; inhibition, % at 7.94 µM; 360,000 compounds, 0.42% hits; in the data active = inhibition above about 13%, passing the limit was not always enough;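 note: 0% = enzyme with probe and DMSO and 100% = no enzyme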
# Keap1 Nrf2 FP = inhibitors of human Keap1-Nrf2 protein-protein interaction. 340,000 compounds, 0.15% hits. Keap1 Kelch-Nrf2 peptide fluorescence polarization, 1536-well. AID 504523. Q14145. inhibition, % at 9.4 µM; in the data active = inhibition above about 12%; inconclusive = no clear call, values can overlap the other calls; inactive = below about 7.3%;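 note: human Keap1 Kelch domain with fluorescein labeled Nrf2 9mer peptide probe; 0% = neutral control wells and 100% = peptide positive control; higher means more block of Keap1 binding to Nrf2 peptide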
# Target sequence (Q14145 whole entry, looked up, the tested form may be a part): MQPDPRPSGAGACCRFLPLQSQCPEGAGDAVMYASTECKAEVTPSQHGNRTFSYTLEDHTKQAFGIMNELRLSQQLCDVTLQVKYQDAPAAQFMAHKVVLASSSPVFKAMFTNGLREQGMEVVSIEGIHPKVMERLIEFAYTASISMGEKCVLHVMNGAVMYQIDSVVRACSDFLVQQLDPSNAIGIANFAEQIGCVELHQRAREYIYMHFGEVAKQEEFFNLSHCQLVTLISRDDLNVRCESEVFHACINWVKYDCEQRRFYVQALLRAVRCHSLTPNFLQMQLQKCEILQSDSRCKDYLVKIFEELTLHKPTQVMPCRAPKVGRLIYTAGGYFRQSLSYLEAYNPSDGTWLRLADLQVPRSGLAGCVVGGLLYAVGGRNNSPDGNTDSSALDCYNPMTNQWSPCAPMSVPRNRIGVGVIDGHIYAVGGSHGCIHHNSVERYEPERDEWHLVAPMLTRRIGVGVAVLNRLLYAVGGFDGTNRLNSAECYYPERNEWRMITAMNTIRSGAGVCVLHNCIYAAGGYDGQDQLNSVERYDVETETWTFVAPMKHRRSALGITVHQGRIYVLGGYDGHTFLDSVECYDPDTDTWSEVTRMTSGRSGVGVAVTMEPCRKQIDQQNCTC
# RTF Ca sens act = cardiac RTF calcium sensitization; P19429+P45379; IANBD-labeled TnC RTF fluorescence at EC20 calcium; 0% EC20 calcium, 100% full calcium; activation, % at 7.2 µM; 340,000 compounds, 0.24% hits;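 active = activation above the mean over all tested compounds plus 3 SD, cut at about 30% in these data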;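 note: rise in fluorescence read as greater calcium sensitivity of cardiac thin filaments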
# Cardiac RTF inh = cardiac RTF calcium desensitization; P19429+P45379; IANBD-labeled cardiac RTF, Ca2+ fluorescence; inhibition, % at 7.15 µM; 340,000 compounds, 0.12% hits;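 active = inhibition above the mean inhibition of all tested compounds plus 3 SD, cut at about 17% in these data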;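 note: assay run at fixed EC70 calcium of 1.6 mM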
# C-LANA FP = blocks KSHV LANA C-terminal domain binding to DNA. 340,000 compounds, 0.078% hits. AID 504423. inhibition, % at 9 µM. MBP-C-LANA/FAM-LBS DNA binding, fluorescence polarization;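 active = highest replicate inhibition at or above 60% at 9 µM, even if other replicates fall short; inactive = all replicates below 60% inhibition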;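 note: 0% = neutral control wells and 100% = 4 µM acridine orange control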
# E coli Lon conf = E. coli Lon inhibition confirmation; purified E. coli Lon, fluorescence polarization; AID 602230; shares compounds with E coli Lon inh; 1,400 compounds, 31% hits; inhibition, % at 7.94 µM; in the data active = inhibition above about 16%;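 note: 0% = enzyme with probe and DMSO and 100% = no enzyme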
# Starred values were filed as active, the others as inactive; i = inactive; ? = inconclusive; . = no result given; + = active, no number. This is a sample that favours compounds with a hit; in the whole collection about 0.82% have one here.
SMILES,E coli Lon inh,Keap1 Nrf2 FP,RTF Ca sens act,Cardiac RTF inh,C-LANA FP,E coli Lon conf
CCN(C(=O)CSc1nc2scc(-c3ccccc3)c2c(=O)n1N)C1CCS(=O)(=O)C1 (stereo not given),2,-3,0,1,0,.
CCCCCCCCC(c1nc2ccccc2[nH]1)N1CCN=C1c1cc2ccccc2[nH]1 (stereo not given),-5,.,.,.,.,.
COCCNC(=O)C1(C)CCCN(C(=O)c2cccc(Cl)c2)C1 (stereo not given),-1,.,.,.,.,.
CCOC(=O)c1ccc(NC(=S)N(CCCN2CCN(C)CC2)Cc2cccs2)cc1,-5,1,-1,-5,-4,.
COc1cccc(=O)c2c(C)n(-c3ccc(C(=O)O)cc3)c(C)c12,27*,-6,8,-12,27,11
O=C(CSc1nc2ccccc2s1)NC1CCCC1,23*,-4,3,3,0,3
N#CC(C#N)=C1C=CC=CN1/C(=C\c1ccccc1)C(=O)c1cccs1,25*,3,12,-17,10,9
CCOC1=C2[C@H](c3ccccc3)N(S(=O)(=O)c3ccc(C)cc3)C(C(C)(C)C)[C@H]2C(C#N)(C#N)C(C#N)(C#N)C1 (stereo not given in full),-1,.,.,.,.,.
COc1ccc(S(=O)(=O)N2CCN(C(=O)CNC(=O)c3ccc4c(c3)OCO4)CC2)cc1,53*,1,0,3,0,-7
CCN(CC)S(=O)(=O)c1ccc2nnn(OCC(=O)Nc3cccc(C#N)c3)c2c1,18*,-1,2,-2,0,-5
Nc1ccn(C2C=CC(CO)O2)c(=O)n1 (stereo not given),-5,.,.,.,.,.
O=Cc1cc(N=Nc2ccccc2Cl)ccc1O,25*,-1,-6,4,1,36*
COc1ccc2c3c(cccc13)C(=O)CC2,+,164*,715*,i,163*,+
COCc1cn(CC(=O)c2sc(NC(=O)C(C)(C)C)nc2C)nn1,2,.,.,.,.,.
COc1cc(CN2C[C@@H](CO)O[C@@H](n3cnc4c(NCCCO)ncnc43)C2)cc(OC)c1OC,2,.,.,.,.,.
COc1cc(NC(=O)c2ccc(-c3ccc(F)c(F)c3)c3ccoc23)cc(OC)c1OC,5,.,.,.,.,.
CCc1oc(C(=O)O)cc1CN(CC)CC,0,-4,1,-8,1,.
CCOC(=O)n1c2ccccc2c(=O)n1CCO,-1,.,.,.,.,.
CCOC(=O)N1CCN(C(=O)CSc2ccc3nnc(-c4ccncc4)n3n2)CC1,24*,0,2,-2,6,3
Cc1cc(C)c2c(c1)-c1cc(C)nn1C(c1ccc3c(c1)OCO3)N2 (stereo not given),21*,-2,4,-7,0,-1
CCn1cc([N+](=O)[O-])c(C(=O)Nc2ccn(C34CC5CC(CC(C5)C3)C4)n2)n1,8,-2,3,-11,2,.
CC(=O)N1CCN(C2=Nc3cccc4cccc2c34)CC1,18*,0,4,-11,8,23*
CC(C)C(=O)NNS(=O)(=O)c1ccccc1[N+](=O)[O-],15*,-4,2,-22,-1,3
COc1ccc(C(=O)CSc2ncn[nH]2)cc1OC,21*,-4,-2,-2,-1,-10
COc1ccc(-c2csc(C(C)(O)c3cccc(F)c3)n2)cn1 (stereo not given),-1,.,.,.,.,.
SMILES,E coli Lon inh,Keap1 Nrf2 FP,RTF Ca sens act,Cardiac RTF inh,C-LANA FP,E coli Lon conf
Cc1oc(/N=C/c2ccc(O)cc2O)c(C#N)c1C,14*,-1,1,-6,8,-170
C=CCN(c1nc(C)c(Br)c(OC)n1)S(=O)(=O)c1ccc(C)cc1,49*,-2,-1,2,3,6
O=C(COC(=O)c1ccc(NS(=O)(=O)c2cccs2)cc1)Nc1nc2c(F)c(F)c(F)cc2s1,21*,-4,1,-1,1,-25
CC(C)(C)n1nnnc1C(CCc1ccccc1)N1CCN(C/C=C/c2ccccc2)CC1 (stereo not given),1,.,.,.,.,.
Cc1ccc(SCCC(=O)Nc2ccccc2Br)cc1,0,-2,1,6,1,.
O=C(Nc1ccc(C(=O)N2CCN(c3ccc(Cl)cc3)CC2)cc1)C1=CSCCO1,25*,-2,-3,-2,2,2
CN=c1scc(-c2cccs2)n1/N=C/c1ccc(O)c(O)c1O,28*,-5,-5,10,0,14
COC(=O)Cn1c(O)c(N=NC(=O)CNC(=O)c2ccc3c(c2)OCCO3)c2ccccc21,21*,-1,6,4,-1,-5
Cc1ccc(-c2ccccc2NC(=O)CCl)o1,-2,0,-4,-3,1,.
Cn1ncc(Cl)c1C(=O)Nc1cccc(Cl)c1,0,2,16,-6,0,.
COc1cc(C(=O)OCC(=O)Nc2ccccc2C(=O)NC2CC2)c([N+](=O)[O-])cc1OC,35*,-2,2,-6,-2,-37
Cc1ccc[n+](-c2nc([O-])sc2C=O)c1,92*,63*,94*,-114,83*,148*
CCCCNc1ccc2c3c(cccc13)C(=O)N(CCCC)C2=O,135*,10,+,i,27,i
CCOC(=O)C1Nc2ccccc2C2c3ccccc3CC12 (stereo not given),30*,4,5,-7,-2,29*
COc1ccccc1NS(=O)(=O)c1cccc(C(=O)N/N=C/c2ccc([N+](=O)[O-])o2)c1,-38,-5,-9,-37,-1,.
CN(NC(=O)c1ccccc1)C1=NS(=O)(=O)c2ccccc21,-7,2,-1,-1,1,.
CCC1(O)C(=O)OCc2c1cc1n(c2=O)Cc2cc3cc(O)ccc3nc2-1 (stereo not given),+,5,27,-34,12,+
COC(=O)[C@H](CC(C)C)NC(=O)Cn1cnc2c(SC)nc(N)nc21,12*,0,-6,0,4,2
COc1ccc(NC(=O)COc2ccccc2C(N)=O)cc1S(=O)(=O)N1CCCCC1,-1,.,.,.,.,.
CNc1nc(Nc2ccc(C)cc2C)c2sccc2n1,0,.,.,.,.,.
CN1CCN(c2cc(N3CCN(C(=O)c4ccco4)CC3)c3c4c(onc24)-c2ccccc2C3=O)CC1,7,-7,3,-7,0,.
COc1cccc(/C=N/Nc2nc3ccccc3n3cnnc23)c1,-29,-7,4,-7,-1,.
O=C(N/N=C/c1cccnc1)c1ccccc1,-9,3,-1,-5,0,.
